Reference: PubChem BioAssay (NCI)
The panel holds about 83,000 compounds, 20% with a hit somewhere; the sample as a whole holds those more often.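 Negative percent growth values reflect cell death: -40 means 40% of the cells present at the start died, and -100 means all died.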

Experiments:
Assay in all cases: NCI-60 one-dose screen, 48 h (100 = growth as untreated, 0 = no growth, -100 = all killed)
Conditions in all cases: 10 µM; active means growth percent below 10; inactive means the rest
SR leukemia = tested on: SR leukemia
OVCAR-8 ovarian = tested on: OVCAR-8 ovarian
OVCAR-5 ovarian = tested on: OVCAR-5 ovarian
OVCAR-4 ovarian = tested on: OVCAR-4 ovarian
SK-OV-3 ovarian = tested on: SK-OV-3 ovarian
IGROV1 ovarian = tested on: IGROV1 ovarian
OVCAR-3 ovarian = tested on: OVCAR-3 ovarian
HS 578T breast = tested on: HS 578T breast
NCI/ADR-RES ovarian = tested on: NCI/ADR-RES ovarian
T-47D breast = tested on: T-47D breast
BT-549 breast = tested on: BT-549 breast
MDA-MB-435 melanoma = tested on: MDA-MB-435 melanoma
SW-620 colon = tested on: SW-620 colon
MCF7 breast = tested on: MCF7 breast
HCT-116 colon = tested on: HCT-116 colon
HCC-2998 colon = tested on: HCC-2998 colon
RPMI-8226 leukemia = tested on: RPMI-8226 leukemia
KM12 colon = tested on: KM12 colon

Measured: growth

Nc1nc(-c2cccnc2)nc2c1sc(=S)n2-c1ccccc1
inactive: SR leukemia 113% | OVCAR-8 ovarian 101% | OVCAR-5 ovarian 125% | OVCAR-4 ovarian 128% | SK-OV-3 ovarian 103% | IGROV1 ovarian 98.1% | OVCAR-3 ovarian 114% | HS 578T breast 91.4% | NCI/ADR-RES ovarian 93.1% | T-47D breast 90.8% | BT-549 breast 101% | MDA-MB-435 melanoma 111% | SW-620 colon 104% | MCF7 breast 94.4% | HCT-116 colon 70.7% | HCC-2998 colon 105%

CCn1cc(C(=O)O)c(=O)c2cc(F)c(N3CCNCC3)cc21
inactive: SR leukemia 100% | RPMI-8226 leukemia 104% | OVCAR-8 ovarian 97% | OVCAR-4 ovarian 111% | SK-OV-3 ovarian 113% | OVCAR-3 ovarian 114% | HS 578T breast 111% | T-47D breast 124% | BT-549 breast 110% | MDA-MB-435 melanoma 107% | SW-620 colon 103% | MCF7 breast 107% | HCT-116 colon 115% | HCC-2998 colon 110% | KM12 colon 103%

Nc1c(Br)cc(Br)c2c1[nH]c(=O)c1ccccc12
inactive: SR leukemia 81.1% | RPMI-8226 leukemia 96.2% | OVCAR-8 ovarian 37.2% | OVCAR-5 ovarian 72.8% | SK-OV-3 ovarian 16.1% | IGROV1 ovarian 58.4% | OVCAR-3 ovarian 68.7% | HS 578T breast 30.5% | NCI/ADR-RES ovarian 44.3% | T-47D breast 39.2% | BT-549 breast 76.8% | MDA-MB-435 melanoma 93.3% | SW-620 colon 73.4% | MCF7 breast 22.1% | HCT-116 colon 83.1% | HCC-2998 colon 87.5% | KM12 colon 101%

CCOc1ccccc1/C=N/N1CCCCCC1
inactive: SR leukemia 89.3% | RPMI-8226 leukemia 110% | OVCAR-8 ovarian 103% | OVCAR-5 ovarian 107% | SK-OV-3 ovarian 95.9% | OVCAR-3 ovarian 97.1% | HS 578T breast 96% | NCI/ADR-RES ovarian 100% | T-47D breast 99.1% | BT-549 breast 103% | MDA-MB-435 melanoma 114% | SW-620 colon 96.1% | MCF7 breast 79.2% | HCT-116 colon 100% | HCC-2998 colon 93.5% | KM12 colon 106%

O=C(CCc1nnc2sc(-c3cc(O)c(O)c(O)c3)nn12)c1nc2ccccc2[nH]1
inactive: SR leukemia 49.6% | RPMI-8226 leukemia 87% | OVCAR-8 ovarian 94.7% | OVCAR-5 ovarian 117% | SK-OV-3 ovarian 104% | IGROV1 ovarian 109% | OVCAR-3 ovarian 119% | HS 578T breast 88.2% | NCI/ADR-RES ovarian 94.2% | T-47D breast 83.9% | BT-549 breast 107% | MDA-MB-435 melanoma 98.9% | SW-620 colon 116% | MCF7 breast 85.8% | HCT-116 colon 85.7% | HCC-2998 colon 111% | KM12 colon 105%

COc1ccc(C(=O)c2ccccc2CN2C(=O)c3ccccc3C2=O)cc1
inactive: SR leukemia 91.8% | OVCAR-8 ovarian 97% | OVCAR-5 ovarian 109% | OVCAR-4 ovarian 105% | SK-OV-3 ovarian 109% | IGROV1 ovarian 101% | OVCAR-3 ovarian 105% | HS 578T breast 105% | NCI/ADR-RES ovarian 95.5% | T-47D breast 90.6% | BT-549 breast 112% | MDA-MB-435 melanoma 108% | SW-620 colon 99% | MCF7 breast 102% | HCT-116 colon 101% | HCC-2998 colon 105%

CCOC(=O)C1C(C(=O)OCC)C2C(=O)C3C(C(=O)OCC)C(C(=O)OCC)C3C(=O)C12 (configuration not stated)
inactive: SR leukemia 117% | RPMI-8226 leukemia 101% | OVCAR-8 ovarian 104% | OVCAR-5 ovarian 108% | SK-OV-3 ovarian 109% | IGROV1 ovarian 118% | OVCAR-3 ovarian 114% | HS 578T breast 108% | NCI/ADR-RES ovarian 56% | T-47D breast 100% | BT-549 breast 109% | MDA-MB-435 melanoma 105% | SW-620 colon 111% | MCF7 breast 99.8% | HCT-116 colon 104%
